According to PubChem BioAssay (Tox21):
Results filed as inconclusive are left out. Active and inactive are the calls of the source. Unless noted, the call rests on the fitted dose curve; in most records, active means well fitted curve in the direction sought with a large enough effect in the repeat runs; inconclusive means weak or mixed curves; inactive means no such curve, though single readings can be large; an effect the other way counts as inactive or inconclusive.

Columns and labels:
[1] = qHTS assay for small molecule agonists of the p53 signaling pathway (AID 651631; calls by dose curve; further: nearly all actives have a fitted effect of over 15% in size)
Method in brief: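 Testing took place in human colorectal HCT-116 cells with stable p53RE-driven beta-lactamase. After 16 h of compound exposure at 37 °C, a FRET substrate was added and fluorescence recorded 2 h later.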

[2] = qHTS assay for small molecules that induce genotoxicity in human embryonic kidney cells expressing luciferase-tagged ATAD5 (AID 651632); further: nearly all actives have a fitted effect of over 15% in size
Method in brief: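 Luminescence read-out: after 16 hr compound exposure at 37C, ATAD5-luciferase HEK293T cells received Amplite, 30 min RT, then CCD imaging. A rise in signal marks genotoxic stress.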

[3] = qHTS assay for small molecule agonists of the p53 signaling pathway - cell viability (AID 651633; calls by dose curve; further: series mostly up to about 83 µM; nearly all actives have a fitted effect of over 30% in size)
Method in brief: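 p53RE-bla cells, seeded at 4,000 per well and rested 5 h at 37 C/5% CO2, received compounds in DMSO for 16 h at 37 C. CellTiter-Glo was then added, and luminescence was read after 30 min at room temperature to gauge cytotoxicity.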

[4] = qHTS assay for small molecules that induce genotoxicity in human embryonic kidney cells expressing luciferase-tagged ATAD5 - cell viability (AID 651634; calls by dose curve; further: nearly all actives have a fitted effect of over 25% in size)
Method in brief: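 HEK293T ATAD5-luc cells, 2,000/well; compound 15.5 hr, 37C/5% CO2; CellTiter-Fluor 30 min, 37C; fluorescence read.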

[5] = qHTS assay for small molecule disruptors of the mitochondrial membrane potential - cell viability (AID 720634; calls by dose curve;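 further: human HepG2 liver cancer cells; series mostly up to about 83 µM; nearly all actives have a fitted effect of over 20% in size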)
Method in brief: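 Luminescence from CellTiter-Glo (ATP content) gave viability in HepG2 cells, read in the same wells as the MMP dye assay after 1 hr compound exposure at 37 C.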

[6] = qHTS assay for small molecule disruptors of the mitochondrial membrane potential (AID 720635)
Method in brief: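 HepG2 cells (2,000/well) attached overnight at 37C, then took compound for 1 hr at 37C, 5% CO2. Mito-MPS dye was added for 30 min; fluorescence was read at 490/535 nm (monomers) and 540/590 nm (aggregates).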

[7] = qHTS assay to test for compound auto fluorescence at 590 nm (red) in HepG2 cells (AID 720674)
Method in brief: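 Rose Bengal sodium served as the red fluorophore standard. HepG2 monolayers (overnight attachment, MEM with 10% FBS) were exposed to test compounds for 1 hr at 37 C and read at Ex 540/Em 590 nm.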

[8] = qHTS assay to test for compound auto fluorescence at 535 nm (green) in HepG2 cells (AID 720675)
[9] = qHTS assay to test for compound auto fluorescence at 460 nm (blue) in HEK293 cells (AID 720678)
Method in brief: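 Measured: blue fluorescence (Ex 405/Em 460 nm) of compound-treated HEK293 cells, incubated overnight at 37C with 5% CO2 and scaled to triamterene equivalents.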

[10] = qHTS assay to test for compound auto fluorescence at 590 nm (red) in HEK293 cells (AID 720679)
Method in brief: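 Using HEK293 cells at 2,000 per well, the screen added 23 nL of each compound after cell attachment and incubated overnight (37C, 5% CO2). The plate reader then captured red-label fluorescence, Ex/Em 540/590nm.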

[11] = qHTS assay to test for compound auto fluorescence at 535 nm (green) in HEK293 cells (AID 720680)
[12] = qHTS assay to test for compound auto fluorescence at 460 nm (blue) in HEK293 cell free culture (AID 720681)
Method in brief: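 Test compounds were pinned into cell-free culture medium (DMEM with 10% FBS) and fluorescence was read directly at Ex/Em 405/460 nm. Signals were expressed as fluorescence equivalents of triamterene, with DMSO vehicle as control.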

[13] = qHTS assay to test for compound auto fluorescence at 535 nm (green) in HEK293 cell free culture (AID 720682)
Method in brief: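 DMEM + 10% FBS, cell-free; cpd or DMSO pinned in; Ex485/Em535 read; output as fluorescein-equivalent signal.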

[14] = qHTS assay to test for compound auto fluorescence at 590 nm (red) in HepG2 cell free culture (AID 720684)
Method in brief: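 Ex 540 / Em 590 nm read of compound in cell-free MEM (10% FBS). Rose Bengal sodium reference.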

[15] = qHTS assay to test for compound auto fluorescence at 460 nm (blue) in HepG2 cell free culture (AID 720685)
Method in brief: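 Cell-free plates of MEM plus 10% FBS received 23 nL compound or DMSO vehicle; blue-channel (405/460 nm) intensity scored against triamterene as reference fluorophore.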

[16] = qHTS assay to test for compound auto fluorescence at 535 nm (green) in HepG2 cell free culture (AID 720686)
[17] = qHTS assay to test for compound auto fluorescence at 460 nm (blue) in HepG2 cells (AID 720687)
Method in brief: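 Cells (2,000/well in MEM with 10% FBS) attached overnight at 37 C, then were exposed to compound or DMSO for 1 hr at 37 C, 5% CO2. Fluorescence read at Ex/Em 405/460 nm, expressed as triamterene-equivalent signal.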

[18] = molecular target: Glucocorticoid receptor (Homo sapiens) (UniProt P04150); assay: qHTS assay to identify small molecule agonists of the glucocorticoid receptor (GR) signaling pathway (AID 720691; active means well fitted activation curve with a large enough effect in the signal ratio in the repeat runs, not every such curve was filed as active; the % refers to the signal ratio)
Glucocorticoid receptor (Homo sapiens), sequence (P04150 whole entry, looked up): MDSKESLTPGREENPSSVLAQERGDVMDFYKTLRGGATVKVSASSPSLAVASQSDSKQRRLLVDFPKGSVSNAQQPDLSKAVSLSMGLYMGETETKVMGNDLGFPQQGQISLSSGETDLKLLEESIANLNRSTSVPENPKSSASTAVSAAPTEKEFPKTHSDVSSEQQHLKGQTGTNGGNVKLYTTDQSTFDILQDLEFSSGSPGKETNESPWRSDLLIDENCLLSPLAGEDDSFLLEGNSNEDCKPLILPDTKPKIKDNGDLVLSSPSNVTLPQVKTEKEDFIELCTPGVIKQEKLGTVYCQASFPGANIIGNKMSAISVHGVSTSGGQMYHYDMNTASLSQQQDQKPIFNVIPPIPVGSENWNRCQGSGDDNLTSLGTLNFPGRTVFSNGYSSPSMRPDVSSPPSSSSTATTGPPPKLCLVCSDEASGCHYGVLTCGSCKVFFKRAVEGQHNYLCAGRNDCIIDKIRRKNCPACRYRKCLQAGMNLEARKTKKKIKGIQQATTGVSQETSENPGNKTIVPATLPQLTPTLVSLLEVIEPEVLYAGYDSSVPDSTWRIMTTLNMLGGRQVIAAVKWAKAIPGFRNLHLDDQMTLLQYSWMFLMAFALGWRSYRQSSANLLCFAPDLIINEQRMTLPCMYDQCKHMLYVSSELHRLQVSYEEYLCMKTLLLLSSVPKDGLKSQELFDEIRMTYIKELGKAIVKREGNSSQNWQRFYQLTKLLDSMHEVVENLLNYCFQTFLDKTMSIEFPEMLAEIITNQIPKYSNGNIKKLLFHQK
Method in brief: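 HeLa GR-bla reporter line; cells pre-incubated 4 h, compound in DMSO 18 h at 37 C; LiveBLAzer B/G FRET substrate 2 h RT; fluorescence intensity read-out.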

[19] = molecular target: Glucocorticoid receptor (Homo sapiens) (UniProt P04150); assay: qHTS assay to identify small molecule antagonists of the glucocorticoid receptor (GR) signaling pathway (AID 720692; active means well fitted inhibition curve with a large enough effect in the signal ratio in the repeat runs, not every such curve was filed as active; the % refers to the signal ratio)
Method in brief: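 Read-out: beta-lactamase FRET substrate fluorescence, 2 h at room temperature, in HeLa cells stably carrying a GRE-driven bla reporter. Compounds were co-incubated with 5 nM dexamethasone agonist (final) for 18 h at 37 C.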

[20] = qHTS assay to test for compound auto fluorescence at 590 nm (red) in HEK293 cell free culture (AID 720683)
Method in brief: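 Tox21 10K library compounds were pinned into cell-free DMEM with 10% FBS and fluorescence was read at excitation 540 nm. Activity is expressed as Rose Bengal sodium equivalency.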

Measured: Potency

CCSC(=O)Cl
inactive: [1] | [2] | [3] | [4] | [5] | [6] | [7] | [8] | [9] | [10] | [11] | [12] | [13] | [14] | [15] | [16] | [17] | [18] | [19]

CCCOC(=O)Cc1ccc(OCC(=O)N(CC)CC)c(OC)c1
inactive: [1] | [2] | [3] | [4] | [5] | [6] | [7] | [8] | [9] | [10] | [11] | [12] | [13] | [20] | [14] | [15] | [16] | [17]

CC(C)N(Cc1ccccc1)C(=O)C(C)(C)C
inactive: [1] | [2] | [3] | [4] | [5] | [7] | [8] | [9] | [10] | [11] | [12] | [13] | [20] | [14] | [15] | [16]

CCC(=O)OC1(c2ccccc2)CCN(C)CC1
inactive: [1] | [2] | [3] | [4] | [5] | [6] | [7] | [8] | [9] | [10] | [11] | [12] | [13] | [20] | [14] | [15] | [16] | [17] | [18] | [19]

CCCC(C)(COC(N)=O)COC(N)=O
inactive: [1] | [2] | [3] | [4] | [5] | [6] | [7] | [8] | [9] | [10] | [11] | [12] | [13] | [20] | [15] | [16] | [17] | [18]

O=C(O)C(F)(F)C(F)(F)C(F)(F)C(F)(F)C(F)(F)C(F)(F)F
inactive: [1] | [2] | [3] | [4] | [5] | [7] | [8] | [9] | [10] | [11] | [12] | [13] | [20] | [14] | [15] | [16] | [17]

CC(C)(C)C(=O)Cl
inactive: [1] | [2] | [3] | [4] | [5] | [6] | [7] | [8] | [9] | [10] | [11] | [12] | [13] | [20] | [15] | [16] | [17] | [18] | [19]
